biological target: PEX11G; assay: pooled miR-30 sensor sort-seq; sequence = guide strand; conditions: shRNA
Also: reference of the scale not given here.

Sequence	sensor-assay potency score (higher = more potent)
TTTCAGCAGCATCCACAGGGAC	-0.746
AACCAGAACTCCACCAACCAGC	-1.17
TTCCCTAGGACGGAGACACAGC	-1.05
TGGACACCACCAACAGACGTGT	-1.09

biological target: PFKFB4; assay: as above; conditions: shRNA

Sequence	sensor-assay potency score (higher = more potent)
TAGGTCTTGACCACGTCCCGGC	-0.311
TTAAAGATGGTCGCTCTCCGTT	-0.54
TTTCACACTTCACAAAGCCAAC	-1.28
TTGATATAGGACAGGTCCCTAT	-1.32
TTTTGGTCACTGATGAACTGGG	-0.438
TCATCTAGCGACTCGTAGGAGT	-0.615
TATCGAGTCAGCTTCTTGGAGA	-0.636
TTTCCTTTCACATTGTAGGGTT	0.667
TAGACTCTTGGCAAACTCCCTG	0.333
TTCACTGTGAGAGCAGGCCTGA	-0.707
TTTGTAGGTCTTGACCACGTCC	-0.178
TCAAGTGACTCTTAGCAGCAGG	-0.462

— the OligoGym collection
